# Only some compounds are listed: those with a hit (about 3.5% of all), similar ones and a draw of the others.
# Pf apPOL block = Pf-apPOL inhibitors, biochemical, fluorescence. Plasmodium falciparum apicoplast DNA polymerase (apPOL). Recombinant Pf-apPOL, molecular beacon fluorescence, 1.5 h. inhibition, % at 10 µM. 0.25% of 210,000 active
# mHTT CaM bind = mutant huntingtin-calmodulin interaction inhibitors – biochemical, AlphaScreen, primary screen; AlphaScreen His-mHTT/GST-CaM binding, luminescence; AID 1671202, 2021; inhibition, % at 15 µM; P42858; 3.6% of 190,000 active;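 note: 0% = both proteins with DMSO and 100% = one protein alone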
# Starred values were filed as active, the others as inactive; · = no result shown. Cut-off read from the data, not from the text of the source: active = inhibition above about 50%; inactive = the rest.
SMILES,Pf apPOL block,mHTT CaM bind
N#CC1=C(N)C(C#N)(C#N)C(c2ccc(Cl)cc2Cl)C2CCCC=C12 (configuration not stated),2,49
COc1ccc(S(=O)(=O)N2CC=C(c3cn(C)c4ncccc34)CC2)cc1,-2,40
COc1cccc(C2C=C(c3cccc(Br)c3)Nc3nnnn32)c1 (configuration not stated),-6,-13
Oc1ccc(C2Oc3ccccc3C3CC(c4cccs4)=NN32)cc1O (configuration not stated),-1,29
CCC(CC)C(=O)N1CCc2c(c(C(=O)NCc3ccccc3)nn2C)C1,-4,51*
Cc1ccccc1Nc1nccc(C2CCCN(C(=O)COc3ccc(F)cc3)C2)n1 (configuration not stated),-6,90*
COc1cccc(C2=NC3(CCNCC3)NC(c3cc(Br)ccc3O)C2)c1 (configuration not stated),-7,14
COc1ccc(C(Nc2cc(C)ccn2)c2ccc3cccnc3c2O)cc1O (configuration not stated),-18,100*
c1ccc(OCCC2CCNCC2)cc1,-4,-2
CCOC(=O)Cc1csc(NC(=O)CSc2ccccn2)n1,0,·
OC(C#CC(O)(c1ccccc1)c1ccccc1)c1cccnc1 (configuration not stated),-15,-6
CS(=O)(=O)N1CCCc2ccc(NC(=O)c3ccc4nsnc4c3)cc21,-11,-1
Cc1ccc(N(C(=O)COc2ccc(C(C)C)cc2)C2C=CS(=O)(=O)C2)cc1 (configuration not stated),3,9
O=C(Nc1ccccc1F)C1CCN(c2ncnc3c2nc2n3CCCCC2)CC1,96*,5
O[C@H]1C[C@H](c2ccc(Cl)cc2)N(Cc2cccs2)C[C@@H]1n1cc(-c2ccc(F)cc2)nn1,-2,100*
COc1ccc(OC)c(Nc2ncc3c(n2)CCN(CCc2ccccc2)C3)c1,-3,59*
CCN1c2cc(C)ccc2-n2cccc2C12CCN(C(=O)NC(C)C(=O)OC)CC2 (configuration not stated),-2,68*
Cc1ccc2c(c1)N(C(=O)Nc1ccc(C)c(F)c1)CCO2,-4,-6
O=C1C(=O)N(CCc2ccccc2)c2ccc(Cl)cc21,-4,34
COc1ccc(OC)c(C2=Nn3c(nnc3-c3ccccn3)SC2)c1,·,48
O=[N+]([O-])c1ccc(N2CCOCC2)nc1,-2,-5
O=C1c2cccc(N3CCCC3)c2C(=O)c2cccc(Cl)c21,4,65*
CC(C)(C)n1nc2c(c1NC(=O)C(=O)NCc1c(F)cccc1F)CSC2,-1,60*
CCn1cnnc1C1CCCN(C(=O)c2ccsc2)C1 (configuration not stated),5,-4
CS(=O)(=O)N1CCC(CNC(=O)C(=O)NCc2cccs2)CC1,8,-2
SMILES,Pf apPOL block,mHTT CaM bind
Cc1ccc(CNC(=O)Cn2cc3c(n2)CCCCC3)cc1,-9,5
CCOc1ccc(NC(=O)N2CCC3(CC2)Nc2cc(F)ccc2-n2cccc23)cc1,1,66*
CC(C)CC1C(=O)N(Cc2cn(CCC3OCCCO3)nn2)CCS(=O)(=O)N1Cc1ccc(-c2ccc(Cl)nc2)cc1 (configuration not stated),-23,29
COc1cc(/C=C2\C(=O)ON=C2C)cc(Br)c1OCc1ccc(F)cc1,8,46
COc1ccc(Cc2nc(-c3ccc(=O)[nH]c3)no2)cc1Cl,2,1
COc1ccc(-c2c(C)oc3cc(O)ccc3c2=O)cc1,62*,-5
CC1=CC(C)(C)Nc2cc(C(C)(C)C)c(O)cc21,-4,95*
CCN1CCC2(CC1)N=C(c1ccccc1)CC(c1cc(Cl)ccc1O)N2 (configuration not stated),-1,47
CC1=C(C(=O)Nc2cccc(C(F)(F)F)c2)C(c2cccc([N+](=O)[O-])c2)C2=C(CCCC2=O)N1 (configuration not stated),-7,52*
COc1ccc(C(=O)NCC2(O)CCCC2)cc1,-3,-4
COc1ccc(C2Nc3ccccc3C3C=CCC32)cc1[N+](=O)[O-] (configuration not stated),0,86*
O=c1/c(=C/c2ccccc2O)sc2n1CN(c1ccc(Cl)cc1)CN=2,51*,13
CCOc1ccccc1C1N(c2ccc(Cl)cc2)C(=O)C2CCCN21 (configuration not stated),-2,51*
COc1ccc(OCc2ccccc2)c(C=O)c1,-35,-29
CCc1onc(C)c1C1CCCN1Cc1cc(OC)ccc1OC (configuration not stated),-1,4
COc1ccc(-c2nccc(C3CCCN(C(=O)Cc4ccc(F)cc4)C3)n2)cc1 (configuration not stated),1,22
O=C(Nc1ccc(S(=O)(=O)Nc2ccccc2)cc1)c1ccc([N+](=O)[O-])cc1,0,-7
C=CCn1c(=O)c2c(ncn2Cc2ccc(F)c(F)c2)n(-c2ccccc2)c1=O,-1,26
O=C(O)c1ccc(NC2=CC(=NS(=O)(=O)c3ccc(Cl)cc3)c3ccccc3C2=O)cc1,5,82*
CCN1CCN(c2ncc3c(n2)CCN(Cc2ccc(Br)cc2)C3)CC1,2,76*
CCc1cc(C(=O)Cc2cscn2)c(O)cc1O,-20,0
Cc1oc2ccn(Cc3ccc(F)cc3)c(=O)c2c1C(=O)NC(C)C,-5,80*
Cc1ccc(Cl)cc1N1CCN(CCNC(=O)C2(n3cccc3)CCCCC2)CC1,-15,56*
COC(=O)c1ccc(OCC2c3cc(OC)c(OC)cc3CCN2C(=O)C2CC2)cc1 (configuration not stated),-7,30
CCCC[C@H]1[C@@H]2C[C@H]([C@H]3CCCCN31)[C@H](OC(=O)Nc1ccc(C(F)(F)F)cc1)C2,-8,-15
SMILES,Pf apPOL block,mHTT CaM bind
O=C1/C(=C/c2ccc([N+](=O)[O-])cc2)C=C(c2ccccc2)N1c1ccc(F)cc1,0,18
O=C1OC(c2ccccc2Cl)=N/C1=C\C=C\c1ccccc1,-1,53*
CCOC(=O)N1CCC2(CC1)N=C(c1ccc(C)cc1)CC(c1cc(Cl)ccc1O)N2 (configuration not stated),3,3
Cc1cccc(NC(c2ccc(O)cc2)c2ccc3ccc(C)nc3c2O)n1 (configuration not stated),-6,97*
Cc1cc(C)cc(NC(=O)N2CCC(c3cc(N)on3)CC2)c1,1,-3
COc1cccc(/C=C2\C(=O)NN(c3ccc(Br)cc3)C2=O)c1,1,7
Cc1ccn2cc(CC(=O)Nc3ccc(F)cc3)nc2c1,-2,-1
COc1ccc(S(=O)(=O)N(C)CC2(C)CCOCC2)cc1Cl,-3,-11
CC(=O)Nc1ccc2c(c1)C1C=CCC1C(c1ccccc1F)N2 (configuration not stated),-1,73*
CC1=NOC(=O)/C1=C/c1ccc(OCc2cccc(F)c2)c(Cl)c1,-4,1
O=C1CC(=Nc2ccc(Br)cc2)NN1c1ccccc1,-9,77*
Cc1ccc2ccc(C(Nc3ccccn3)c3ccccc3Cl)c(O)c2n1 (configuration not stated),3,64*
CN(C)c1ccc(C(=O)N2CCC(c3cnn(-c4ccc(F)cc4)c3)CC2)cc1,-1,4
COCCNC(=O)C1CCN(c2cccc(C)c2C)C1=O (configuration not stated),-2,-7
N#CC1=C(N)OC2=C(C(=O)CC(c3ccccc3)C2)C1c1ccc(Cl)cc1 (configuration not stated),-8,-2

# Source: PubChem
